Compound activity (PubChem BioAssay)
USP1 inh: inhibitors of human USP1/UAF1 deubiquitinase; O94782; recombinant USP1/UAF1, Ub-Rhodamine cleavage fluorescence; Potency, µM (top dose mostly 57.1 µM), usual class: inhibitors; 0.23% of 390,000 active; active means well fitted inhibition curve with a large enough effect; inconclusive means small, poorly fitted or top-dose-only effect; inactive means no such curve, though single readings can be large or run the other way; further: nearly all actives have a fitted effect of over 60% in size
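High-throughput fluorogenic screen: 1nM USP1/UAF1 complex, Ub-Rho substrate 150nM final, 50mM HEPES pH 7.8 with 0.5mM EDTA, 0.1 mg/ml BSA, 1mM TCEP and 0.01% Tween-20.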
D1 antag: human D1 dopamine receptor antagonism. HEK293 TREx D1 cells, calcium flux, dopamine EC80; active compounds read low. activity change, negative = inhibition, % at 10 µM. 3.2% of 360,000 active. P21728; in the data active means activity change below about -30%
Target sequence (P21728 whole entry, looked up): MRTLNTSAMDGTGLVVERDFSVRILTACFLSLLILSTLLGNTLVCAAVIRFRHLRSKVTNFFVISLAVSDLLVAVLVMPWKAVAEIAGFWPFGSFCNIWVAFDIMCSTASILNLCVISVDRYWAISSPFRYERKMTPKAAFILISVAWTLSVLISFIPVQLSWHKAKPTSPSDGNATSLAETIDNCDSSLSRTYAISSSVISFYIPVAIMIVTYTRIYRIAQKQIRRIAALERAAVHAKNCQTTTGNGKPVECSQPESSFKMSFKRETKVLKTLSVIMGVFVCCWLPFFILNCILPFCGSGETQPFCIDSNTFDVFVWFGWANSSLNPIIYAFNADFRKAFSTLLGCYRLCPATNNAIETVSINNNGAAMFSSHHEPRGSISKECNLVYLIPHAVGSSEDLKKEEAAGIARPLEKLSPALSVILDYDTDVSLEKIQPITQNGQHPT
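Compound effects on dopamine-evoked calcium signalling were measured in tetracycline-induced HEK293 Trex D1 cells. Dopamine at EC80 followed a 180 s compound pre-read, and fluorescence was tracked kinetically for 180 s more.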
D1 ag: human D1 receptor agonism; 1% of 360,000 active; HEK293 T-REx D1 cells, calcium flux, agonist mode; activation, % at 2 µM; AID 504660
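Agonism was scored from calcium flux recorded over 180 s (1 read/s) after pintool compound addition, following a 10-cycle baseline. Cells were inducible force-coupled HEK293 TREx D1, plated overnight at 30 C and loaded with no-wash calcium dye.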
TRHR agonist: agonists of human TRH receptor; TRHR cells, calcium flux fluo-8, FDSS agonist mode; activation, % at 2 µM; 0.18% of 360,000 active; P34981
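TRHR-expressing cells loaded with fluo-8 calcium dye; 23 nL library compound pin-transferred, kinetic FDSS fluorescence (Ex 480/Em 530) recorded about 180 s for agonist-induced calcium release, before a 10 nM TRH EC20 addition for potentiator mode.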
D1 potentiator: human D1 dopamine receptor positive modulation; 0.036% of 360,000 active; P21728; AID 504651; potentiation, % at 10 µM; HEK293 TREx D1 cells, calcium flux, dopamine EC20 potentiation; in the data active means potentiation above about 30%
TRHR enhancer: allosteric enhancers of human TRH receptor; TRHR cells, fluo-8 calcium fluorescence, EC20 TRH enhancement; enhancement, % at 2 µM; 0.66% of 360,000 active; in the data active means enhancement above about 30%
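TRHR-expressing cells loaded with fluo-8 calcium dye were read kinetically (ex 480/em 530) during compound addition, then stimulated with an EC20 of TRH (10 nM final). Enhancement of the Gq-mediated intracellular calcium response was scored.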
Numbers stand for hits; n = inactive; u = inconclusive; x = no result given; ! = a repeat was not active. Shown are actives, neighbours in structure and some others; about 4.4% of the full set was active somewhere. Unless noted, no stated cut-off is given here; in the data, active means activation above about 30%; inactive means the rest.

SMILES	USP1 inh	D1 antag	D1 ag	TRHR agonist	D1 potentiator	TRHR enhancer
Oc1ccccc1C1CCCCC1c1ccccc1 (centres undefined)	n	-39.3	n	n	n	n
CCn1c(=O)c(C(=O)NNC(=O)c2ccccc2Cl)c(O)c2ccccc21	n	n	66	n	n	n
COCCNC(=O)/C(C#N)=C/c1ccc(N2CCOCC2)o1	u	n	n	n	n	n
CC1CCN(S(=O)(=O)c2ccc3nc(Nc4cccc(F)c4)ccc3c2)CC1	n	n	n	n	n	n
Cc1ccc(NC(=O)c2ccc(CN3CCc4ccccc4C3)cc2)cc1	u	-32.9	n	n	n	n
O=C(COC(=O)c1ccc(O)cc1)c1ccc(S(=O)(=O)N2CCCCC2)cc1	n	-31	n	n	n	n
O=C(c1cccc(N2CCCC2=O)c1)N1CCN(c2ccccc2)CC1	n	-31	n	n	n	n
COc1ccc(-c2nnn(CC(=O)N(c3cccc(O)c3)C(C)C(=O)NC3CCCC3)n2)cc1OC (centres undefined)	n	-32	n	n	n	n
CN=c1scc(-c2ccccc2F)n1/N=C/c1ccc(O)c(O)c1O	n	-41	n	n	n	n
Cc1sc(C2C(C#N)=C(N)N(c3ccc(Cl)cc3)C3=C2C(=O)CCC3)cc1CN1CCOCC1 (centres undefined)	u	n	n	n	n	n
O=C(Nc1ccc(Cl)c(Cl)c1)Nc1ccccc1O	n	-37.3	n	n	n	n
CC1(C)N=C(SCc2ccc(F)cc2)c2ccccc2N1	n	n	n	n	n	n
O=C(O)c1ccc2nc(-c3cc4cccc(O)c4oc3=O)[nH]c2c1	u	n	n	n	n	n
CCOC(=O)c1c(NC(=O)CSc2cn(CCNC(=O)c3c(F)cccc3F)c3ccccc23)sc2c1CCCC2	n	n	n	n	n	n
Cc1ccc(OCC(=O)Nc2sc3c(c2C(N)=O)CCCC3)c(C(C)(C)C)c1	n	-39	n	n	n	n
CCCc1nc(SC)ncc1C(=O)N1CCN(c2ccc(Cl)cc2)CC1	n	n	n	n	n	n
COc1cccc(Cn2c(CNS(=O)(=O)c3ccc4c(c3)CCCC4)nc3cccnc32)c1	n	n	n	n	n	n
CCOc1ccccc1C(=O)Nc1c(NC)c2ccccc2oc1=O	n	n	n	n	n	n
CCOC(=O)c1ccc(NC(=O)c2oc(=O)c3ccccc3c2-c2ccccc2)cc1	n	-48	n	n	n	n
Cc1ccc(CN2C(=O)N(c3ccc(C)c(Cl)c3)S(=O)(=O)c3ccccc32)cc1	n	n	n	n	n	n
CCn1cc(Br)c(C(=O)Nc2ccccc2C(=O)OC)n1	n	-36	n	n	n	n
CC(C)(C)C(=O)OCc1cc(=O)n2nc(C3CCCCC3)sc2n1	n	-33	n	n	n	n
CC(=O)N1c2ccc(S(=O)(=O)NCCC(=O)NC3CCCC(C)C3C)cc2CC1C (centres undefined)	n	-39	n	n	n	n
Cc1ccc(NC(=O)CN2C(=O)N/C(=C/c3ccccc3OCc3cccc(C(=O)O)c3)C2=O)cc1	u	n	n	n	x	n
CC1=C(C(N)=O)C(c2cccc(F)c2)n2nc(SCc3ccccc3)nc2N1 (centres undefined)	n	n	n	n	n	n
SMILES	USP1 inh	D1 antag	D1 ag	TRHR agonist	D1 potentiator	TRHR enhancer
CCOC(=O)c1c(-c2ccccc2)oc2ccc(OCC(O)CNCCN(C)C)cc12 (centres undefined)	n	-48	45	n	n	n
CCC(C)C(NC(=O)c1ccccc1)C(=O)Nc1ccc(S(=O)(=O)Nc2cc(C)nc(C)n2)cc1 (centres undefined)	n	-59	n	n	n	n
O=C(CCN=C1NS(=O)(=O)c2ccccc21)OCC(=O)c1ccc(F)cc1	n	n	n	n	n	n
COc1ccc(S(=O)(=O)N2CCN(Cc3ccc4c(c3)OCO4)CC2)cc1OC	n	n	n	n	n	n
S=c1[nH]nc(-c2ccccc2)c2ccccc12	n	n	n	n	n	n
NS(=O)(=O)c1ccc(Sc2ccccn2)c([N+](=O)[O-])c1	n	-32.5	n	n	n	n
CCOC(=O)c1[nH]c2c(c1Cc1ccccc1)C(=O)CC(c1ccc(OC)cc1)C2 (centres undefined)	n	n	n	n	n	n
CCOC(=O)C1CCN(C(=O)CN2C(=O)c3ccccc3S2(=O)=O)CC1	n	n	n	n	n	n
COc1cc(N)c(C(=O)c2nccc3cc(OC)c(OC)cc23)cc1OC	n	n	n	n	n	n
O=C1c2ccccc2S(=O)(=O)N1Cc1nnc(-c2ccccc2Br)o1	n	n	n	n	n	n
CCOC(=O)c1c(NC(=O)CC)sc2c1CCN(Cc1ccccc1)C2	n	n	n	n	n	n
CN(C)S(=O)(=O)N1CCC(n2nccc2NC(=O)CCc2ccccc2)CC1	n	-44	n	n	n	n
Cc1cc(Cl)ccc1OCCCC(=O)NC1CCN(C)CC1	n	-42	n	n	n	n
COC(=O)CN1C(=O)CSc2ccc(S(=O)(=O)Nc3c(C)cc(C)cc3C)cc21	n	n	n	n	n	n
O=[N+]([O-])c1c(Nc2ccc(O)cc2)cc(Cl)c2nonc12	u	-42.0	n	n	n	n
CC(C)c1ccc(OCC(O)CN2CCN(c3ccccc3)CC2)cc1 (centres undefined)	u	n	n	n	n	n
CCOc1ccc(NC(=O)c2[nH]c(C)c(C(C)=O)c2C)cc1	n	n	n	n	n	n
COc1ccc(Cl)cc1S(=O)(=O)Nc1cccc(-c2ccc(N3CCOCC3)nn2)c1	u	n	n	n	n	32
COc1ccc(-c2noc(-c3ccc(NC4CCCCC4)c([N+](=O)[O-])c3)n2)cc1	n	n	n	n	n	n
C[n+]1cccc2c(Br)ccc([O-])c21	5µM	n	n	n	n	n
O=C(CCCc1ccccc1)Nc1ccnn1C1CCN(Cc2ccc(CO)o2)CC1	n	-34	n	n	n	n
CCN(CC(=O)Nc1c(F)cccc1F)C(=O)Cn1[nH]c(=O)c2ccccc2c1=O	n	-50	n	n	n	n
CC(C)Cc1ccc(C(C)C(=O)OCC(=O)c2c[nH]c3ccccc23)cc1 (centres undefined)	n	n	37	n	n	n
COc1c(C)cc(NS(=O)(=O)c2ccc3c(c2)OCCO3)cc1C	n	n	n	n	n	n
O=Cc1c(NCc2ccc(Cl)cc2)c2ccccc2[nH]c1=O	n	-37	n	n	n	n
COc1cccc(CN(Cc2ccco2)c2cnc(S(C)(=O)=O)nc2C(=O)Nc2cccc(Cl)c2C)c1	n	n	n	n	n	n
CCN1c2ccccc2-c2nc(SCC(=O)NCc3ccc(C)cc3)ncc2S1(=O)=O	n	n	n	n	n	n
